Experimental data taken from ChEMBL document CHEMBL3988442, “University of Dundee, Small-Polar-MMV Screening Library” (2021).

The compounds below were run against AMP-activated protein kinase, AMPK (Homo sapiens) (UniProt P54646+O43741+P54619+Q9UGJ0+Q9Y478+Q13131+Q9UGI9) (assay: AMP-dependent Kinase enzyme assay. An in vitro enzyme assay that detects ADP turnover that is directly proportional to AMPK activity. This uses naive AMPK that is activated during the assay with MK-8722). Conditions: 30 µM.
Type: functional
Design: scale not given: direction of the effect not stated beside the values
For `NCC1Cc2cccc(-c3ccc(O)c(F)c3)c2O1` (centres undefined), the Percent Effect was 89.9%. `Cn1cnnc1C1CCCN(c2nc3ccccc3o2)C1` (centres undefined) was tested, and the Percent Effect was -1.42%. In the case of `c1ccc2oc(C3CCN(Cc4ncon4)CC3)nc2c1`, the Percent Effect is reported as -10.5%. `Cc1sc2ccccc2c1S(=O)(=O)NCCNC(=O)C(C)C` gave a Percent Effect of -0.0872%. Compound `Cc1cc(C)c2c(NC(C)c3nncn3C3CCCC3)ncnc2n1` (centres undefined) has a Percent Effect of 4.35%. For `Cc1nc(CN2CCC(c3cc(N4CCCC4)ncn3)CC2)cs1`, the Percent Effect was 2.88%. Work on `COc1ccc(-c2cc(C3CCCCCN3S(C)(=O)=O)on2)cc1` (centres undefined) yielded a Percent Effect of 7.05%. `CN(Cc1nc(CS(C)(=O)=O)no1)c1ccccc1` was tested, and the Percent Effect was 0.0849%. Work on `CC(C)(O)CCc1cccc(C(=O)NCc2cnn3cccnc23)c1` yielded a Percent Effect of -0.643%. Compound `CCc1noc(C)c1C(=O)N1CCC2(CCCN(CC(C)(C)C)C2=O)C1` (centres undefined) has a Percent Effect of 7.67%. `Cn1nc(C(=O)NCc2ccc(OC3CCCCC3)nc2)ccc1=O` was tested, and the Percent Effect was 8.07%. `CCC(=O)NCCc1cc2nc(-c3ccncc3)ccn2n1` showed a Percent Effect of 18.1%. With `Cc1cnc(N2CCN(C(C)C(N)=O)CC2)nc1` (centres undefined) the Percent Effect was -0.289%. For `COCCN(Cc1sccc1C)C(=O)COc1cccnc1`, the Percent Effect was -3.19%. With `CCC(C(=O)NCCc1nc(C)cc(C(F)(F)F)n1)n1cccn1` (centres undefined) the Percent Effect was -8.03%. `COc1cc(F)ccc1NC(=O)NC(C)C(=O)NC(C)(C)C` (centres undefined) was tested, and the Percent Effect was -11.6%. `COC(=O)C1CCN(C(=O)Cn2ccc(-c3ccccc3)n2)CC1` gave a Percent Effect of -5.77%. In the case of `COc1cc(Br)c(CNc2ccn(CCC(N)=O)n2)cc1OC`, the Percent Effect is reported as 3.74%. `COc1cccnc1NC(=O)COC1CCCC1` showed a Percent Effect of 8.7%. With `Cc1ccc(O)c(CN2CCCCC2CCN2CCOCC2)c1` (centres undefined) the Percent Effect was 8.46%. For `CC(C)CC(=O)N1Cc2ccccc2CC1C(=O)Nc1nncs1` (centres undefined), the Percent Effect was -25.1%. For `CN(Cc1cccc(O)c1)Cc1cnn(C)c1`, the Percent Effect was -1.1%. `COc1ccc(C(=O)N2C[C@@H](NC(=O)N(C)C)[C@H](C(C)C)C2)c(OC)n1` was tested, and the Percent Effect was 1.82%. In the case of `Cc1cccc(C(C)C)c1NC(=O)NCCN(C(C)C)C(C)C`, the Percent Effect is reported as 15.2%. `O=C(O)c1cn(CC2CCCN(c3ccc4ccccc4n3)C2)nn1` (centres undefined) showed a Percent Effect of -0.883%. `CCCn1cc(NC(=O)c2cccc(CN3CC[C@H](O)C3)c2)nn1` showed a Percent Effect of -5.04%. Work on `O=C(Cc1cccs1)NCc1ccnc(C2CCCOC2)n1` (centres undefined) yielded a Percent Effect of 12.2%. Work on `COc1ccc(-c2cnc(CN(CC(N)=O)C3CCCC3)o2)cc1` yielded a Percent Effect of -2.59%. In the case of `O=C(NCc1nnc2n1CCC2)c1ccc(Br)s1`, the Percent Effect is reported as -4.78%. `O=C(c1cnco1)N1CCC(Cc2cccc3ncccc23)CC1` showed a Percent Effect of 5.42%. With `O=C(NC1CCN(C2CC2)CC1)c1cn(-c2ccc(Cl)cc2)nn1` the Percent Effect was 0.108%. Compound `COCC1(C(=O)N[C@H]2CN(c3ccnc(C)c3)C[C@@H]2C2CC2)CCC1` has a Percent Effect of -1.57%. In the case of `Cc1nc(C)c(C(C)NCc2cnc(N3CCOCC3)nc2)s1` (centres undefined), the Percent Effect is reported as 7.71%. `Cc1ccccc1[C@@H]1CN(Cc2ccc(C(F)(F)F)nc2)C[C@H]1C(=O)O` was tested, and the Percent Effect was -5.65%. `O=C(Nc1ccc2c(c1)C(=O)NC2=O)c1ccc(Cl)s1` was tested, and the Percent Effect was -3.34%. Work on `CCc1noc(C(C)N2CCCN(Cc3noc(C4CC4)n3)CC2)n1` (centres undefined) yielded a Percent Effect of 0.0834%. For `CC(CC(=O)c1ccco1)NC(=O)c1ccon1` (centres undefined), the Percent Effect was 9.56%. `Cn1cc(S(=O)(=O)N(CC(F)(F)F)C2CC2)cc1C(N)=O` was tested, and the Percent Effect was 1.54%. `OCC1(NCc2cccc(-n3cccn3)c2)CCOCC1` gave a Percent Effect of -1.31%.
